# Measured values: the supplement of paper PMC4166925
# ± gives the standard deviation of the averaged measurements. In all, about 33,000 sequences were measured (“E-score (dimensionless, -0.5 to 0.5)”: median about -0.049, highest 2% from about 0.37 on). The sample as a whole holds a higher share of the highest values than the screen did.
# System: T1, PmTbr T-box DNA-binding domain (GST fusion)
# T1 sequence: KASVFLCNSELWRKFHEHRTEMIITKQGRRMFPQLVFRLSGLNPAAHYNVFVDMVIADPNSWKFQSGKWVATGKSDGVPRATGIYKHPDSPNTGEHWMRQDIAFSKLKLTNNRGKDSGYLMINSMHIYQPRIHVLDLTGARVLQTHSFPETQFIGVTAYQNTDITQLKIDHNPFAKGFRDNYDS
# Test: PBM E-score of 8-mer (E-score (dimensionless, -0.5 to 0.5)); Tbr is Tbrain of the sea star Patiria miniata (Pm) or the sea urchin Strongylocentrotus purpuratus (Sp); higher = stronger binding preference
# Conditions: the construct has about 5 more residues each side
# Description: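 Universal protein-binding microarray (Agilent AMADID 016060, 60-bp probes with a 35-bp variable region) incubated with 200 nM GST-fused Patiria miniata Tbr T-box DNA-binding domain (residues 272-466) in PBS pH 7.5. Scored for every ungapped 8-mer (given with its reverse complement) by the Universal PBM Analysis Suite as E-score (modified Wilcoxon-Mann-Whitney enrichment, range -0.5 to 0.5; >0.45 counts as bound) and Z-score of median probe intensity. Two replicate arrays (datasets 1 and 2).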
# 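Further: 200 nM protein in PBS on universal arrays averaged over duplicate arrays.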
row,Sequence,PBM E-score of 8-mer
1,AAGGGGGG,-0.444 ± 0.023
2,ACTGTGAA,0.378 ± 0.0086
3,AGCCATAG,-0.0194 ± 0.015
4,CCGTCACC,0.356 ± 0.03
5,AACTGTGG,0.00267 ± 0.0079
6,TTAGTAAA,-0.0101 ± 0.081
7,AGGGCAAG,-0.2 ± 0.018
8,CAATATCG,0.06478 ± 0.00031
9,ACAGTTAG,0.0702 ± 0.027
10,AACCTTAA,-0.209 ± 0.044
11,ACAGAGGC,0.0769 ± 0.02
12,CACCTTAC,0.394 ± 0.0074
13,AAGAGGTA,-0.158 ± 0.021
14,AGGCGCTA,0.4421 ± 0.0025
15,CGACCTCG,0.14 ± 0.074
16,GCTGACAA,0.2795 ± 0.00061
17,CCTCACAG,0.127 ± 0.049
18,CCATGAGC,-0.138 ± 0.16
19,CACACCGC,0.334 ± 0.027
20,AGTCGCAG,0.0399 ± 0.06
21,ATATTGCC,-0.106 ± 0.095
22,CTTTCGCA,0.411 ± 0.015
23,GTAGGTAA,-0.141 ± 0.024
24,ATGTCAGC,0.00315 ± 0.0099
25,GATGCACC,-0.0938 ± 0.034

row,Sequence,PBM E-score of 8-mer
1,ACACACAT,0.288 ± 0.013
2,CCACTTCC,0.0762 ± 0.022
3,GGACACCA,0.0777 ± 0.029
4,ACACTTGA,0.369 ± 0.029
5,CGTGCGAG,0.358 ± 0.018
6,CCCTCTCG,0.0695 ± 0.027
7,ATTTAAGC,-0.191 ± 0.065
8,GCCCAACA,0.0617 ± 0.0082
9,CGGTTTGA,-0.1932 ± 0.0019
10,ACTTAAGA,-0.0828 ± 0.02
11,AAATGTGC,0.206 ± 0.049
12,TACACCTA,0.371 ± 0.026
13,AATTCATA,-0.105 ± 0.05
14,ACCTCTTG,0.138 ± 0.027
15,AAGATCGA,-0.152 ± 0.084
16,AACGTGTC,0.4102 ± 0.0015
17,CAACTGTG,0.231 ± 0.015
18,CGAGGTGA,0.4396 ± 0.0012
19,AGACCTTC,-0.269 ± 0.022
20,GTCAAACA,-0.0272 ± 0.074
21,AGCGAACG,0.0481 ± 0.02
22,CGAATCAC,0.124 ± 0.029
23,GATACAGA,-0.189 ± 0.0045
24,AGGGAACG,0.0301 ± 0.15
25,AAGTCATA,-0.0653 ± 0.022

row,Sequence,PBM E-score of 8-mer
1,ACGCGACG,0.237 ± 0.016
2,GGTGCTAC,0.434 ± 0.0055
3,AAACCTGA,0.0859 ± 0.12
4,AGGTGTAC,0.218 ± 0.043
5,CACACCAG,0.399 ± 0.018
6,GGCGCGAC,0.377 ± 0.025
7,AGTAACAG,0.037 ± 0.085
8,GATGTTGC,-0.0903 ± 0.014
9,CCGGTGAG,0.0229 ± 0.12
10,ACCATTAA,-0.0404 ± 0.015
11,CGTTCGCC,0.0701 ± 0.066
12,AATGGACA,0.0325 ± 0.009
13,AGGTGGTA,0.415 ± 0.0043
14,CACTGCTG,-0.132 ± 0.038
15,CCTTGCGA,0.243 ± 0.012
16,CAGGGTGC,0.271 ± 0.036
17,CACCTCAG,0.42 ± 0.0057
18,AAGTGCGC,0.138 ± 0.026
19,AGTATAAT,-0.0999 ± 0.092
20,AGGCGTGC,0.158 ± 0.011
21,CAGGGATA,-0.326 ± 0.061
22,CACGGGTC,0.0871 ± 0.051
23,CTTTATGA,-0.00777 ± 0.018
24,ATGTGACA,0.4393 ± 0.0026
25,ACACGTAG,0.206 ± 0.0044

row,Sequence,PBM E-score of 8-mer
1,ACGCATTC,0.0134 ± 0.0026
2,CCCGACCA,-0.0729 ± 0.075
3,CACCCAAG,0.263 ± 0.023
4,TGGTGTAA,0.28 ± 0.011
5,CTCGAAGC,-0.0159 ± 0.011
6,TCTGCGAA,0.201 ± 0.038
7,GGTAAACC,0.131 ± 0.039
8,GCCTCTTA,-0.0658 ± 0.019
9,TAGTGACA,0.398 ± 0.0059
10,AATGATCG,-0.0804 ± 0.013
11,AACCTGTC,0.30927 ± 0.00016
12,TAAACCCA,-0.0858 ± 0.0046
13,AACAGGTA,0.126 ± 0.015
14,AAAAGACT,-0.205 ± 0.034
15,CATGTCAC,0.352 ± 0.0093
16,ACTCGCAC,0.4 ± 0.0077
17,CAGAACCA,-0.232 ± 0.018
18,CATCAGGG,-0.024 ± 0.045
19,GGTGCCAA,0.454 ± 0.006
20,AGGCCCTC,-0.448 ± 0.0054
21,CTTGGCAC,0.352 ± 0.016
22,GAAGGTGA,0.406 ± 0.011
23,CCGTTGGC,0.151 ± 0.01
24,GATAACAC,0.4169 ± 0.0014
25,CTCGCGAA,0.368 ± 0.0047

row,Sequence,PBM E-score of 8-mer
1,ATTTCACG,0.319 ± 0.026
2,TGGCTGAA,-0.23 ± 0.083
3,GTTGCGAA,0.389 ± 0.015
4,AAGTGACC,0.185 ± 0.041
5,ATGCTAGA,-0.158 ± 0.055
6,CCCCTTTC,-0.124 ± 0.061
7,AAGTGATA,0.37 ± 0.025
8,CAGACACC,0.355 ± 0.0066
9,AGTGGAAT,-0.0212 ± 0.05
10,AGTGTTGA,0.395 ± 0.022
11,ACTAACAA,0.214 ± 0.032
12,AGACCACT,-0.234 ± 0.093
13,ATGCGATC,-0.0333 ± 0.042
14,GGCATTTA,0.00349 ± 0.0029
15,GCGGTAAC,-0.0299 ± 0.029
16,GGTACGAC,-0.0493 ± 0.042
17,CCCAAGGG,-0.052 ± 0.028
18,AACAGGTC,0.14 ± 0.036
19,AACACGTT,0.386 ± 0.014
20,GGAGGCTA,-0.209 ± 0.016
21,GGTTAGCA,0.314 ± 0.027
22,CAAGGGGC,-0.095 ± 0.021
23,ACACACCG,0.125 ± 0.027
24,AGTCACAG,0.135 ± 0.054
25,ACATATGA,0.0313 ± 0.063

row,Sequence,PBM E-score of 8-mer
1,GAAATTAA,-0.113 ± 0.044
2,AAAATTCT,-0.1 ± 0.051
3,AGTAGAGA,-0.165 ± 0.0094
4,ATCTTAGA,-0.0793 ± 0.081
5,ATGTCATC,-0.0845 ± 0.035
6,AGCGCTAA,0.362 ± 0.02
7,CTGTCAAC,0.338 ± 0.011
8,CTCCATCA,0.123 ± 0.077
9,ACGGTGCG,0.309 ± 0.042
10,AAGTGTGT,0.34 ± 0.03
11,TATTCGGA,-0.32 ± 0.033
12,TAGTTCGA,0.16 ± 0.056
13,CTAGGTTC,-0.0841 ± 0.0095
14,CGCGAGAA,0.32 ± 0.0046
15,AGTTAACA,0.334 ± 0.013
16,ACTCGCCA,0.144 ± 0.015
17,CGTTAACC,0.0384 ± 0.0052
18,AGAGAAAG,0.0684 ± 0.065
19,CTTTGTGA,0.028 ± 0.0037
20,CCCAACAA,0.0135 ± 0.11
21,GTGCCAAC,0.403 ± 0.0056
22,CGATGTTA,-0.192 ± 0.016
23,ACACCCGG,0.3462 ± 0.00071
24,GGTGTCTA,0.376 ± 0.007
25,GGATACCC,-0.327 ± 0.049

row,Sequence,PBM E-score of 8-mer
1,GTAGGTGA,0.397 ± 0.02
2,AGTGCGAC,0.37 ± 0.012
3,ACGGTGAG,0.12 ± 0.014
4,GCTGTTAA,0.199 ± 0.089
5,AGGGTGAG,0.137 ± 0.097
6,ACAAGCTA,-0.0967 ± 0.014
7,CTTTGGCA,0.288 ± 0.017
8,AAGGTTTG,-0.16 ± 0.015
9,CTGACAAA,0.12 ± 0.038
10,GCACCTTA,0.4187 ± 0.0021
11,AGTTACCC,-0.0906 ± 0.018
12,TCTTCACA,0.377 ± 0.015
13,GACTTGGA,-0.167 ± 0.064
14,CAATCTAC,-0.0883 ± 0.0018
15,CTTTTACA,0.169 ± 0.025
16,ATGAGAAA,-0.182 ± 0.17
17,GCGCGTGA,0.322 ± 0.0044
18,ACGAGAGG,0.0873 ± 0.05
19,GGGTGAGA,0.406 ± 0.009
20,CACAAGTG,0.367 ± 0.0037
21,CGCACCTA,0.422 ± 0.0048
22,AGTTGCGA,0.412 ± 0.0052
